Source: PubChem BioAssay (NCI)
About 79,000 compounds went through this panel and 15% of them were active in at least one assay; those are over-represented in the sample as a whole. The source made the active and inactive calls. Cut-off read from the data, not from the text of the source: active = growth inhibition above about 70%; inactive = the rest.

Tests used:
[1] = NCI Yeast Anticancer Drug Screen. Data for the rad52 strain (AID 147);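 note: 0% = growth of vehicle-treated control cultures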; conditions: S. cerevisiae rad52 mutant growth inhibition, active compounds read high
Method in brief: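 Read-out: growth inhibition versus vehicle-treated controls. Cells were a DNA repair-deficient yeast strain treated with compounds.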

[2] = NCI Yeast Anticancer Drug Screen. Data for the wt1 strain (AID 149);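 note: 0% = growth of vehicle-treated wt1 cultures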; conditions: S. cerevisiae wt1 strain (SPY 50644) growth inhibition, active compounds read high
Method in brief: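 Readout: yeast growth inhibition, normalised to vehicle controls, in the wt1 strain exposed to test compounds.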

[3] = NCI Yeast Anticancer Drug Screen. Data for the rad50EPP+ strain (AID 151);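 note: 0% = growth of vehicle-treated control cultures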; conditions: S. cerevisiae rad50 mutant strain, active compounds read high
Method in brief: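 Growth inhibition read against vehicle controls in rad50EPP+ yeast, a strain altered in DNA damage repair, after compound exposure.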

[4] = NCI Yeast Anticancer Drug Screen. Data for the mgt1 strain (AID 153); conditions: S. cerevisiae mgt1 mutant growth inhibition, active compounds read high
Method in brief: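 mgt1 yeast grown with test compound; read-out is growth inhibition versus vehicle-treated cultures.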

[5] = NCI Yeast Anticancer Drug Screen. Data for the rad50 strain (AID 155);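 note: 0% = growth of vehicle-only cultures of the same strain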; conditions: S. cerevisiae rad50 strain growth inhibition, active compounds read high
Method in brief: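 Compounds were tested on a yeast strain with an engineered DNA damage repair alteration; the reported value is growth inhibition normalised to vehicle treatment.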

[6] = NCI Yeast Anticancer Drug Screen. Data for the mec2-1 strain (AID 157); conditions: S. cerevisiae mec2-1 strain, active compounds read high
Method in brief: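 Yeast mec2-1 mutant treated with compound. Readout: growth inhibition vs vehicle controls.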

[7] = NCI Yeast Anticancer Drug Screen. Data for the rad14 strain (AID 159);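 note: 0% = growth of vehicle-treated control cultures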; conditions: S. cerevisiae rad14 strain growth inhibition, active compounds read high
Method in brief: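 Compound-treated yeast with a defined DNA-repair lesion; growth inhibition normalised to vehicle-treated cultures.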

[8] = NCI Yeast Anticancer Drug Screen. Data for the sgs1 mgt1 strain (AID 161);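 note: 0% = growth of cultures given vehicle only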; conditions: S. cerevisiae sgs1 mgt1 strain, active compounds read high
Method in brief: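 Mutant yeast exposed to compound; growth scored against vehicle-only wells.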

[9] = NCI Yeast Anticancer Drug Screen. Data for the CLN2oe strain (AID 163);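 note: 0% = growth of vehicle-only control cultures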; conditions: S. cerevisiae CLN2oe strain, active compounds read high
Method in brief: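 Read-out: yeast growth inhibition, expressed relative to vehicle-only controls. The strain bears an engineered cell-cycle alteration.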

[10] = NCI Yeast Anticancer Drug Screen. Data for the cln2 rad14 strain (AID 165);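 note: 0% = growth equal to vehicle treated cultures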; conditions: S. cerevisiae cln2 rad14 strain, active compounds read high
Method in brief: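 cln2 rad14 yeast strain; compound exposure; growth inhibition read vs vehicle controls.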

[11] = NCI Yeast Anticancer Drug Screen. Data for the bub3 strain (AID 167); conditions: S. cerevisiae bub3 mutant strain, active compounds read high
Method in brief: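 Growth of a checkpoint-deficient yeast mutant is measured after compound exposure. Values represent inhibition relative to vehicle.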

[12] = NCI Yeast Anticancer Drug Screen. Data for the wt2 strain (AID 169);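 note: 0% = growth of vehicle-treated yeast cultures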; conditions: S. cerevisiae wt2 strain growth inhibition, active compounds read high
Method in brief: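 Read-out: growth inhibition versus vehicle-treated control cultures after compound exposure of the yeast strain.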

[13] = NCI Yeast Anticancer Drug Screen. Data for the mlh1 strain (AID 171);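 note: 0% = growth of vehicle-treated control cultures of the same strain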; conditions: S. cerevisiae mlh1 strain growth inhibition, active compounds read high
Method in brief: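 Read-out: growth inhibition versus vehicle controls. Strain: engineered yeast with a defined DNA repair or cell cycle defect, compound-treated.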

[14] = NCI Yeast Anticancer Drug Screen. Data for the sgs1 strain (AID 173);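 note: 0% = growth of vehicle-only control cultures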; conditions: S. cerevisiae sgs1 mutant, active compounds read high
Method in brief: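 Read-out: yeast growth inhibition relative to vehicle controls, following compound exposure of a strain with a defined DNA repair/cell cycle alteration.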

[15] = NCI Yeast Anticancer Drug Screen. Data for the mlh1 rad18 strain (AID 175); conditions: S. cerevisiae mlh1 rad18 strain growth inhibition, active compounds read high
Method in brief: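 Yeast w/ defined DNA-repair lesions; compound exposure; growth vs vehicle controls → % inhibition.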

[16] = NCI Yeast Anticancer Drug Screen. Data for the rad18 strain (AID 177); conditions: S. cerevisiae rad18 mutant growth inhibition, active compounds read high
Method in brief: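 Readout: growth inhibition vs vehicle controls. Cells: genetically altered yeast strain, DNA repair defect.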

[17] = at 5.0 µM (retest, dose inferred, filed as 0.5)
[18] = at 50.0 µM (retest, dose inferred, filed as 5.0)

Measured: growth inhibition

CCC1(O)C(=O)OCc2c1cc1n(c2=O)Cc2cc3c(N)cccc3nc2-1 (stereo unspecified)
active: [5]; [18] 79%
inactive: [1]; at 1.2 µM -21% | [1]; at 3.7 µM 31% | [1]; at 11.0 µM 53% | [1]; at 33.0 µM 57% | [1]; at 100.0 µM 54% | [2]; at 1.2 µM -22% | [2]; at 3.7 µM -14% | [2]; at 11.0 µM -26% | [2]; at 33.0 µM -24% | [2]; at 100.0 µM -16% | [3]; at 1.2 µM -12% | [3]; at 3.7 µM 7% | [3]; at 11.0 µM -8% | [3]; at 33.0 µM 10% | [3]; at 100.0 µM -8% | [4]; at 1.2 µM -12% | [4]; at 3.7 µM -15% | [4]; at 11.0 µM 3% | [4]; at 33.0 µM -5% | [4]; at 100.0 µM -31% | [5]; at 1.2 µM 11% | [5]; at 3.7 µM 38% | [5]; [17] 58% | [5]; at 11.0 µM 64% | [5]; at 33.0 µM 68% | [5]; at 50.0 µM 56.5% | [5]; at 100.0 µM 60% | [6]; at 1.2 µM -22% | [6]; at 3.7 µM -5% | [6]; [17] 7% | [6]; at 11.0 µM -12% | [6]; at 33.0 µM -18% | [6]; [18] 12% | [6]; at 50.0 µM -0.85% | [6]; at 100.0 µM -35% | [7]; at 1.2 µM -10% | [7]; at 3.7 µM -10% | [7]; at 11.0 µM -19% | [7]; at 33.0 µM -17% | [7]; at 100.0 µM -23% | [8]; [17] 24% | [8]; [18] 19% | [8]; at 50.0 µM -2.35% | [9]; at 1.2 µM -8% | [9]; at 3.7 µM -15% | [9]; at 11.0 µM -33% | [9]; at 33.0 µM -34% | [9]; at 100.0 µM -41% | [10]; [17] 21% | [10]; [18] 14% | [10]; at 50.0 µM -6.95% | [11]; at 1.2 µM -37% | [11]; at 3.7 µM -28% | [11]; [17] 14% | [11]; at 11.0 µM -34% | [11]; at 33.0 µM -47% | [11]; [18] 6% | [11]; at 50.0 µM -9.3% | [11]; at 100.0 µM -33% | [12]; at 1.2 µM -16% | [12]; at 3.7 µM -18% | [12]; at 11.0 µM -17% | [12]; at 33.0 µM -30% | [12]; at 100.0 µM -38% | [13]; at 1.2 µM -23% | [13]; at 3.7 µM -22% | [13]; at 11.0 µM -11% | [13]; at 33.0 µM -34% | [13]; at 100.0 µM -44% | [14]; at 1.2 µM -19% | [14]; at 3.7 µM -7% | [14]; at 11.0 µM 0% | [14]; at 33.0 µM 6% | [14]; at 100.0 µM 7% | [15]; [17] 16% | [15]; [18] 16% | [15]; at 50.0 µM -65.3% | [16]; at 1.2 µM -42% | [16]; at 3.7 µM -37% | [16]; at 11.0 µM -31% | [16]; at 33.0 µM -26% | [16]; at 100.0 µM -48%

COC(=O)C1CCCCC1C(=O)Nc1ccccc1 (stereo unspecified)
inactive: [1]; at 1.2 µM 0% | [1]; at 3.7 µM 1% | [1]; at 11.0 µM 1% | [1]; at 33.0 µM 1% | [1]; at 100.0 µM -2% | [2]; at 1.2 µM -2% | [2]; at 3.7 µM -2% | [2]; at 11.0 µM 0% | [2]; at 33.0 µM -1% | [2]; at 100.0 µM 0% | [3]; at 1.2 µM -3% | [3]; at 3.7 µM -1% | [3]; at 11.0 µM -1% | [3]; at 33.0 µM -6% | [3]; at 100.0 µM 0% | [4]; at 1.2 µM 0% | [4]; at 3.7 µM -1% | [4]; at 11.0 µM 1% | [4]; at 33.0 µM -1% | [4]; at 100.0 µM -32% | [5]; at 1.2 µM -3% | [5]; at 3.7 µM -1% | [5]; [17] 10% | [5]; at 11.0 µM 0% | [5]; at 33.0 µM 0% | [5]; [18] 2% | [5]; at 50.0 µM 20.8% | [5]; at 100.0 µM -3% | [6]; at 1.2 µM -3% | [6]; at 3.7 µM -3% | [6]; [17] 0% | [6]; at 11.0 µM -2% | [6]; at 33.0 µM -4% | [6]; [18] -2% | [6]; at 50.0 µM 10.8% | [6]; at 100.0 µM -1% | [7]; at 1.2 µM -2% | [7]; at 3.7 µM -3% | [7]; at 11.0 µM -2% | [7]; at 33.0 µM -1% | [7]; at 100.0 µM -3% | [8]; [17] 0% | [8]; [18] -26% | [8]; at 50.0 µM 15.4% | [9]; at 1.2 µM -3% | [9]; at 3.7 µM -1% | [9]; at 11.0 µM -4% | [9]; at 33.0 µM -3% | [9]; at 100.0 µM -1% | [10]; [17] -2% | [10]; [18] 6% | [10]; at 50.0 µM 62.5% | [11]; at 1.2 µM -10% | [11]; at 3.7 µM -10% | [11]; [17] -7% | [11]; at 11.0 µM -12% | [11]; at 33.0 µM -12% | [11]; [18] -9% | [11]; at 100.0 µM -11% | [12]; at 1.2 µM -2% | [12]; at 3.7 µM -1% | [12]; at 11.0 µM -2% | [12]; at 33.0 µM -4% | [12]; at 100.0 µM -1% | [13]; at 1.2 µM 0% | [13]; at 3.7 µM 0% | [13]; at 11.0 µM 2% | [13]; at 33.0 µM 2% | [13]; at 100.0 µM 2% | [14]; at 1.2 µM -2% | [14]; at 3.7 µM -2% | [14]; at 11.0 µM 0% | [14]; at 33.0 µM 0% | [14]; at 100.0 µM 1% | [15]; [17] -3% | [15]; [18] -2% | [15]; at 50.0 µM 25.6% | [16]; at 1.2 µM -2% | [16]; at 3.7 µM -1% | [16]; at 11.0 µM -2% | [16]; at 33.0 µM -3% | [16]; at 100.0 µM -1%
active: [11]; at 50.0 µM 74.2%
